Unmarked numbers belong to inactive results. How the calls were made is not given here.

The results in this text go back to PubChem BioAssay.

This test deals with Pantothenate synthetase (Mycobacterium tuberculosis (strain ATCC 25618 / H37Rv)) (UniProt P9WIL5). In words: Recombinant Mtb pantothenate synthetase (PanC) inhibitors, coupled enzyme, confirmatory (AID 375).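 Further: 0% = full reaction with vehicle and 100% = no enzyme background.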 The following applies: coupled enzyme assay; at 10 µM, stronger effect = higher value.
Sequence of Pantothenate synthetase (Mycobacterium tuberculosis (strain ATCC 25618 / H37Rv)) (P9WIL5 whole entry, looked up): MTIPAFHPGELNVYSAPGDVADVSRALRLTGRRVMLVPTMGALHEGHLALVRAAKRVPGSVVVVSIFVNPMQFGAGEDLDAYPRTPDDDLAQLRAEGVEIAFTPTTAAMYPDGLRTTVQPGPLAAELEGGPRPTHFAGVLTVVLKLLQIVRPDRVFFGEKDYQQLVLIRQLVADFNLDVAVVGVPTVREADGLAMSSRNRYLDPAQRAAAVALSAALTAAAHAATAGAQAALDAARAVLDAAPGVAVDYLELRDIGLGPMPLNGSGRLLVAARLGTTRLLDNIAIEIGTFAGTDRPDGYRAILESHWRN
With `CCn1cnc2cc(NCc3cccc(OC)c3O)ccc21`, the inhibition was 12%. As for `CC(C)Cn1c(=O)c(C(=O)Nc2ccccc2S(N)(=O)=O)c(O)c2ccccc21`, the figure is 0%; as for `COc1cc(-c2nnc(SCC(=O)c3ccc(C)cc3)o2)cc(OC)c1OC`, 0%; as for `Cc1cc(SCC(N)=O)nc(SCC(=O)c2ccccc2)n1`, 0%.

In the case of `COc1cccc(C(=O)Nc2ccc(N(C)C)cc2)c1OC`, the inhibition was 8%. As for `CC(=O)N1CCN(Cc2ccc(Br)s2)CC1`, the figure is 0%. As for `N#CCCCCn1c(-c2cncs2)nc2ccccc21`, the figure is 0%.

`N=c1sc2ccccc2n1-c1ccccc1`: the inhibition is 3%.

For the molecule `COCCOC(=O)C1=C(C)NC(=O)CC1c1cc2c(cc1Br)OCO2` (stereo not drawn), the inhibition was 1%. As to `FC(F)(F)c1cccc(N2CCN(c3nnnn3-c3ccccc3)CC2)c1`, the inhibition was 0%. As for `Cc1ccc(-n2ncc3c(N4CCN(c5ccccc5)CC4)ncnc32)c(C)c1`, the figure is 0%; as for `CCOC(=O)CCc1c(C)nc2cc(-c3ccc(F)cc3)[nH]n2c1=O`, 0%; as for `CC(C)OC(=O)CCCCCN1C(=O)CSC1=S`, 1%. In the case of `COC(=O)c1ccc(NC(=O)CN2CCN(c3ccc(Cl)cc3)CC2)cc1`, the inhibition was 1%.

As for `CCOC(=O)c1ccccc1NC(=O)c1cccnc1`, the inhibition is 0%. The value for `Cc1cc(NC(=O)c2ccccc2)ncc1NC(=O)c1ccco1` was 0%. The value for `Cc1ccccc1NC(=O)C1CC(=O)N(c2ccccc2F)C1` (stereo not drawn) was 1%; that for `Cc1cc(C)n(-c2nnc(C)n2/N=C/c2ccco2)n1` was 1%.
